MEX-5 binding: MEX-5 zinc finger RNA-binding disruptors – biochemical, C. elegans, fluorescence polarization, MLPCN library, primary screen. Zinc finger protein mex-5 (Caenorhabditis elegans), Q9XUB2. MEX-5/FITC-TCR2 RNA binding; hits give low values. activity score (negative = inhibition of binding), % at 10 µM. 0.38% of 300,000 active. AID 1832, 2009;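 active = inhibition past about -25% in most replicates, and total fluorescence under double the plate's negative control median, limit read from the data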;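 note: 0% = DMSO and -100% = 5 µM competing unlabeled TCR2 RNA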
GLD-1 RNA inh: GLD-1/TGE RNA complex disruptors, primary screen, biochemical, fluorescence polarization | 0.44% of 320,000 active | purified GLD-1 + fluorescein TGE RNA | AID 2280, 2010 | inhibition, % at 5.96 µM;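 active = percent inhibition above a per-plate cutoff, the plate mean of test compounds plus 3 SD, cut at about 30% in these data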;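 note: 0% = DMSO wells with GLD-1 and probe and 100% = wells lacking GLD-1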
MCL1-BIM inh: inhibitors of MCL1 binding to BIM-BH3, primary screen, biochemical, fluorescence polarization. Induced myeloid leukemia cell differentiation protein Mcl-1 (Homo sapiens), Q07820. AID 2057, 2009. 0.68% of 320,000 active. inhibition, % at 10.9 µM. GST-MCL1 / FITC-Bim-BH3 fluorescence polarization;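 active = inhibition above the mean inhibition of all tested compounds plus 3 SD, set per campaign, cut at about 40% in these data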;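 note: 0% = DMSO wells and 100% = unlabeled Bim-BH3 peptide control; higher means more loss of mP so more displacement of Bim peptide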
Target sequence (Q07820 whole entry, looked up): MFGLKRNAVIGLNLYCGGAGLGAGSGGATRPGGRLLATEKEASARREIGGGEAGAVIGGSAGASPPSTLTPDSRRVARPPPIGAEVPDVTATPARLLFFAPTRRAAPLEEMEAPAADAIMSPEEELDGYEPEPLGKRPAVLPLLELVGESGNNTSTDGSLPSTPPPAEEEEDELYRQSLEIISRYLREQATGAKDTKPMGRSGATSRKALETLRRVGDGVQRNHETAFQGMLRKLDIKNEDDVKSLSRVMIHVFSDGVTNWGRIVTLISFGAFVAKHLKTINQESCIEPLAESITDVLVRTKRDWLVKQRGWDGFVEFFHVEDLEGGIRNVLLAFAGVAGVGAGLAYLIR
BCLXL inh: inhibitors of human Bcl-xL, primary screen, biochemical, fluorescence polarization, HTS; GST-Bcl-xL / FITC-Bim BH3 peptide fluorescence polarization; inhibition, % at 10.9 µM; 0.7% of 320,000 active; AID 2129, 2009;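 active = inhibition above the mean of all tested compounds plus 3 SD, cutoff set per campaign, cut at about 30% in these data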;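 note: 0% = DMSO wells and 100% = unlabeled Bim-BH3 peptide competitor; inhibitors lower millipolarization by displacing the labeled peptide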
IDE cell inh: human IDE inhibitors in live cells, primary screen, fluorescence polarization, HEK cells, FAbetaB substrate; FAbetaB cleavage; inhibition, % at 5.59 µM; 0.41% of 320,000 active; AID 434962, 2010;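 active = percent inhibition above the average of all tested compounds plus 3 SD, set per screening campaign, cut at about 16% in these data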;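 note: IDE supplied by intact live HEK cells; FP after avidin binding of uncleaved biotin substrate so inhibition keeps polarization high; 0% = DMSO wells and 100% = 60 µM reference IDE inhibitor Ii1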
IDE act: human IDE activators in live cells, primary screen, fluorescence polarization, HEK cells, FAbeta-B substrate; FAbeta-B cleavage; 0% vehicle, 100% cell-free pure enzyme wells; activation, % at 5.96 µM; 0.073% of 340,000 active; Insulin-degrading enzyme (Homo sapiens), P14735;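 active = activation above the mean of all tested compounds plus 3 SD, set per screening campaign, cut at about 17% in these data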
BCLXL inh confirm: Bcl-xL inhibitors blocking Bim BH3 binding, confirmation, counter-screen for MCL1 inhibitor project, biochemical, fluorescence polarization; shares compounds with MCL1-BIM inh; GST-Bcl-xL / FITC-Bim BH3 peptide FP binding; inhibition, % at 10.9 µM; 54% of 1,700 active; AID 2166, 2009;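 active = inhibition above a cutoff equal to the mean inhibition of all tested compounds plus 3 SD, cut at about 30% in these data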;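 note: 0% = DMSO wells and 100% = unlabeled Bim BH3 control peptide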
MCL1 inh confirm: inhibitors of MCL1 binding to BIM-BH3, confirmation, biochemical, fluorescence polarization, triplicate; GST-MCL1 / FITC-Bim-BH3 fluorescence polarization; shares compounds with MCL1-BIM inh; inhibition, % at 10.9 µM; 61% of 1,700 active; AID 2168, 2009;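 active = inhibition above the average of all tested compounds plus 3 SD, cut at about 40% in these data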;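 note: 0% = DMSO wells and 100% = unlabeled Bim-BH3 control peptide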
GLD-1 TGE cf: GLD-1/TGE RNA binding inhibitors, retest, confirmation, biochemical, fluorescence polarization, triplicate. AID 2459, 2010. shares compounds with GLD-1 RNA inh. 10% of 550 active. inhibition, % at 5.96 µM. GLD-1/FL-TGE RNA fluorescence polarization;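 active = average inhibition across triplicates above the hit cutoff set in the primary screen, cut at about 32% in these data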;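 note: 0% = GLD-1 with RNA probe and DMSO and 100% = wells lacking GLD-1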
Active calls of the source: *. A selection: hits, their analogues and other compounds. The true share with any hit is near 1.5%.

`COc1cccc(=O)c2c(C)n(-c3ccc(C(=O)O)cc3)c(C)c12` gave MEX-5 binding -11, GLD-1 RNA inh 38*, MCL1-BIM inh 91*, BCLXL inh 68*, IDE cell inh -5, IDE act 0, BCLXL inh confirm 21, MCL1 inh confirm 29 and GLD-1 TGE cf 14.
Screening CC(C)Sc1nc(N2CCOCC2)c2c(c1C#N)CC(C)(C)N(C)C2 returned MEX-5 binding -1, GLD-1 RNA inh 39*, MCL1-BIM inh 50*, BCLXL inh 50*, IDE cell inh 4, IDE act 5, BCLXL inh confirm 22, MCL1 inh confirm 36 and GLD-1 TGE cf 2.
For CC(C)c1nc2c(c(=O)c3ccccc3n2C)c(=O)n1CCc1ccccc1 the results were MEX-5 binding 1, GLD-1 RNA inh 1, MCL1-BIM inh 3, BCLXL inh 1 and IDE cell inh 2.
`COc1cc(CNC2CCCC2)cc(Cl)c1OCc1ccc(F)cc1` gave MEX-5 binding -1, GLD-1 RNA inh 52*, MCL1-BIM inh 3, BCLXL inh 5, IDE cell inh 1, IDE act -6 and GLD-1 TGE cf -2.
`COC(=O)c1cn(-c2ccccc2)c(C)c1C(=O)OC` gave MEX-5 binding 1, GLD-1 RNA inh 6, MCL1-BIM inh -2, BCLXL inh 2, IDE cell inh -3 and IDE act 7.
CCN(CC(=O)Nc1ccc(NC(C)=O)cc1)C(=O)c1ccc(C(=O)c2ccccc2)cc1 was read as GLD-1 RNA inh -6, MCL1-BIM inh 0, BCLXL inh -1, IDE cell inh 2 and IDE act 5.
`S=c1[nH]c2ccc(Cc3ccc4[nH]c(=S)[nH]c4c3)cc2[nH]1` gave MEX-5 binding 4, GLD-1 RNA inh 3, MCL1-BIM inh 1, BCLXL inh 3, IDE cell inh 1 and IDE act -12.
For CN1c2ccccc2N(C)C1(C)c1ccccc1 the results were MEX-5 binding -7, GLD-1 RNA inh 48*, MCL1-BIM inh 65*, BCLXL inh 69*, IDE cell inh 8, IDE act -1, BCLXL inh confirm 74*, MCL1 inh confirm 101* and GLD-1 TGE cf 9.
For O=C(Nc1cccnc1)c1cc(S(=O)(=O)N2CCCCC2)c(Cl)cc1Cl the results were MEX-5 binding 2, GLD-1 RNA inh 2, MCL1-BIM inh -3, BCLXL inh 0, IDE cell inh -3 and IDE act 1.
COc1cccc(C(=O)N2CCN(C(=O)c3cccc(F)c3)CC2)c1 was read as MEX-5 binding -1, GLD-1 RNA inh 53*, MCL1-BIM inh 85*, BCLXL inh 76*, IDE cell inh 0, IDE act -2, BCLXL inh confirm 0, MCL1 inh confirm 0 and GLD-1 TGE cf 5.
